Screening results deposited in PubChem by The Scripps Research Institute Molecular Screening Center.
MOR-DOR inv ag – inverse agonist of human OPRM1-OPRD1 heterodimerization | cell-based MOR-DOR heterodimer luminescence, inverse agonism | inhibition, % at 9.3 µM | 340,000 tested, 0.21% active; in the data active = inhibition above about 22%, passing the limit was not always enough
Target sequence (P35372 whole entry, looked up): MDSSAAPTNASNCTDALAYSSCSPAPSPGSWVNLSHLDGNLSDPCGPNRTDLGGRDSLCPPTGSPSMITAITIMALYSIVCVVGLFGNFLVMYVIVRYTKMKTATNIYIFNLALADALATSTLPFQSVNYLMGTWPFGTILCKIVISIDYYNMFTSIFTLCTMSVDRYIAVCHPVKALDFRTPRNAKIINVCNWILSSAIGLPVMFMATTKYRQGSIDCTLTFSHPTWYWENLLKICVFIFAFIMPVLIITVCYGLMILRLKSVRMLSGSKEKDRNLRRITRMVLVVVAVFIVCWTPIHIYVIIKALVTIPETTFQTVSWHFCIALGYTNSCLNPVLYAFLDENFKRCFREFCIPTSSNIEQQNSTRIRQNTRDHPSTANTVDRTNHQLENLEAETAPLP
Target sequence (P41143 whole entry, looked up): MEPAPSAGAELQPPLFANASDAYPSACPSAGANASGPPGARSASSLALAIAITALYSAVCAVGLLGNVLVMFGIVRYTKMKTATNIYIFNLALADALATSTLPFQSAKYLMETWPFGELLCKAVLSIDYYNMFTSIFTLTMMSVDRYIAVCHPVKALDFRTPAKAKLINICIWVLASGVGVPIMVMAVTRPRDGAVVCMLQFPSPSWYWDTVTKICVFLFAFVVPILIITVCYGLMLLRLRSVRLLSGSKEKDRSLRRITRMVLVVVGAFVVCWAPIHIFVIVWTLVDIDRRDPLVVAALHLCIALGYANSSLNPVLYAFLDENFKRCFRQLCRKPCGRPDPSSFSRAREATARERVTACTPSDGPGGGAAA
MOR-DOR ag – agonists of human mu-delta opioid receptor heterodimerization; 340,000 tested, 0.3% active; cells, OPRM1-OPRD1 heterodimerization, luminescence; activation, % at 9.3 µM; in the data active = activation above about 18%
HTR5A inv ctr – counter-screen for OPRM1-OPRD1 inverse agonists: human HTR5A inverse agonism | AID 504634 | inhibition, % at 9.3 µM | HTR5A cell line, luminescence | 340,000 tested, 0.083% active; in the data active = inhibition mostly above about 23%, no sharp cut-off; inactive = mostly below about 18%
HTR5A ag ctr – counter-screen for OPRM1-OPRD1 agonists: human HTR5A agonism. P47898. HTR5A agonist assay, luminescence, cell-based. activation, % at 9.3 µM. 340,000 tested, 0.61% active; in the data active = activation mostly above about 9.5%, no sharp cut-off; inactive = mostly below about 7.6%
MOR-DOR inv conf – confirmation of human OPRM1-OPRD1 heterodimerization inverse agonists | shares compounds with MOR-DOR inv ag | cells expressing OPRM1/OPRD1 heterodimer, luminescence | inhibition, % at 9.3 µM | 580 tested, 20% active | AID 504900; in the data active = inhibition above about 32%
HTR5A inv count – counter-screen for OPRM1-OPRD1 inverse agonists: human HTR5A inverse agonism | shares compounds with MOR-DOR inv ag | HTR5A-expressing cells, luminescence | inhibition, % at 9.3 µM | 580 tested, under 10 active | AID 504914; call rule not given here
Large screens that a line does not name were inactive (follow-up assays come after a bar, where shown). Shown are actives, neighbours in structure and some others; about 1.1% of the full set was active somewhere.

CC(=O)N(c1ccccc1)C1CCCC1	none
CC(=O)C1=C(c2ccccc2)N(C(C)=O)n2c(C)nnc2S1	MOR-DOR inv ag 86 | MOR-DOR inv conf inactive | HTR5A inv count inactive
Cc1ccc2c(c1)/C(=N/N1C(=O)c3ccccc3C1=O)C(=O)N2	MOR-DOR inv ag 28 | MOR-DOR inv conf inactive | HTR5A inv count inactive
O=C1CCC(c2ccc3ccccc3c2)O1 (stereo unspecified)	none
COc1ccccc1OCCCN1C(=O)C(=O)c2cccc(C)c21	MOR-DOR inv ag 41 | MOR-DOR inv conf 56 | HTR5A inv count inactive
Cc1ccc(N/N=C/c2cccnc2)cc1	MOR-DOR inv ag 52 | MOR-DOR inv conf inactive | HTR5A inv count inactive
CNC(=O)c1cc(Nc2nnc(-c3ccc(C)c(S(N)(=O)=O)c3)c3ccccc23)ccc1OC	none
CC(=O)Nc1ccc(Br)cc1C(=O)C(=O)O	MOR-DOR inv ag 36 | MOR-DOR inv conf inactive | HTR5A inv count inactive
CCN(c1cccc(C)c1)S(=O)(=O)c1ccc2c(c1)CCCN2C(C)=O	none
COC(=O)c1ccc(NC2(C#N)C(=O)Nc3ccccc32)cc1 (stereo unspecified)	MOR-DOR inv ag 83 | MOR-DOR inv conf 64 | HTR5A inv count inactive
O=C1Nc2ccccc2C1=Nc1cccc([N+](=O)[O-])c1	MOR-DOR inv ag 48 | MOR-DOR inv conf inactive | HTR5A inv count inactive
CCNC(=S)NNC(=O)CSc1nc2ccccc2n1C	MOR-DOR inv ag 38 | MOR-DOR inv conf inactive | HTR5A inv count inactive
Cc1ccccc1-n1c(=O)c2ccccc2n(CC(=O)NCc2ccco2)c1=O	none
CCOC(=O)C(OC(=O)c1sc(=S)n(C)c1C)C(C)=O (stereo unspecified)	MOR-DOR inv ag 39 | MOR-DOR inv conf inactive | HTR5A inv count inactive
[O-]/[N+](=C\c1ccccc1)[C@@H]1CCCC[C@@H]1/[N+]([O-])=C/c1ccccc1	MOR-DOR inv ag 37 | MOR-DOR inv conf inactive | HTR5A inv count inactive
CC(C)(C)c1ccc(OCC(=O)NNC(=S)NC(=O)c2ccccc2[N+](=O)[O-])c(Br)c1	MOR-DOR inv ag 32 | MOR-DOR inv conf inactive | HTR5A inv count inactive
Cc1cc2[nH]c3c(c[n+](C)c4ccccc34)c2cc1C	none
COc1ccc(OCC(=O)Nc2ccccc2C(=O)NC2CC2)cc1	none
COc1ccc(S(=O)(=O)Nc2cc(C)on2)cc1	none
Cc1ccc(S(=O)(=O)N2CCC(=O)N(CCOC(=O)Nc3ccc(F)cc3)CC2)cc1	none
Cc1ccc(-c2cc3c(nn2)-c2ccccc2C3=O)cc1	MOR-DOR inv ag 99 | MOR-DOR inv conf inactive | HTR5A inv count inactive
CCN(CC)S(=O)(=O)c1cccc(C(=O)N/N=C(\C)c2cccs2)c1	none
CCCOC(=O)c1ccc(NC(=O)c2cccc(S(=O)(=O)N3CCN(C(C)=O)CC3)c2)cc1	none
Cc1ccc(C(=O)COC(=O)CCS(=O)(=O)c2ccccc2)cc1[N+](=O)[O-]	MOR-DOR inv ag 42 | MOR-DOR inv conf inactive | HTR5A inv count inactive
CCN(CC(=O)Nc1ccc2c(c1)OCCO2)C(=O)CSCC(=O)Nc1ccc(C)cc1	none
COc1cc(C(C)=O)ccc1OCc1cn(CC(=O)c2ccc(O)cc2)nn1	MOR-DOR inv ag 32 | MOR-DOR inv conf inactive | HTR5A inv count inactive
O=C(COC(=O)c1ccccc1[N+](=O)[O-])Nc1cccnc1Cl	none
Cc1ccc(NC2(C#N)C(=O)Nc3ccccc32)cc1C (stereo unspecified)	MOR-DOR inv ag 56 | MOR-DOR inv conf inactive | HTR5A inv count inactive
COc1ccc(N=C2C(=O)Nc3ccccc32)cc1	MOR-DOR inv ag 50 | MOR-DOR inv conf inactive | HTR5A inv count inactive
COc1cccc(-n2nc(C#N)c(Cl)cc2=O)c1	MOR-DOR inv ag 28 | MOR-DOR inv conf inactive | HTR5A inv count inactive
COc1ccc(S(=O)(=O)N2CCOCC2)cc1C(=O)NCc1c(C)nn(Cc2ccccc2)c1C	none
O=S(=O)(NC(=S)NC1CCCCC1)c1ccc(Br)cc1	none
O=C(NC1CCCC1)C1CCC(CNS(=O)(=O)c2ccccc2)CC1 (stereo unspecified)	none
Cc1cccc2c1N(CCOc1ccccc1Cl)C(=O)C2=O	MOR-DOR inv ag 34 | MOR-DOR inv conf inactive | HTR5A inv count inactive
O=C1Nc2ccccc2C1=Nc1ccc(F)cc1	MOR-DOR inv ag 59 | MOR-DOR inv conf inactive | HTR5A inv count inactive
CCN1C(=O)/C(=C/C=C2/Sc3ccc4ccccc4c3N2CCO)SC1=S	none
O=C(c1ccc(NS(=O)(=O)c2ccc(F)cc2)cc1)N1CCC1	none
NS(=O)(=O)c1ccc(N=C2C(=O)Nc3ccccc32)cc1	MOR-DOR inv ag 64 | MOR-DOR inv conf inactive | HTR5A inv count inactive
O=C(CSc1cnc2ccccc2n1)c1ccc(F)cc1	none
O=C1c2ccccc2-c2nnc(-c3ccc(F)cc3)cc21	MOR-DOR inv ag 81 | MOR-DOR inv conf inactive | HTR5A inv count inactive
NNc1nc(-c2ccccc2)cc(-c2ccccc2O)n1	none
CCS(=O)(=O)N1CCC(C(=O)Nc2ccccc2OC)CC1	none
Cc1ccc(S(=O)(=O)CCC(=O)OCC(=O)c2ccc(C)c(C)c2)cc1	none
O=C(CCOc1ccccc1)OCC(=O)c1cc2ccccc2o1	MOR-DOR inv ag 37 | MOR-DOR inv conf inactive | HTR5A inv count inactive
O=C(O)CCCCCCCCCCP(=O)(c1ccccc1)c1ccccc1	none
CCCCC(=O)NC(=S)Nc1ccccc1C(=O)Nc1ccccc1	MOR-DOR inv ag 30 | MOR-DOR inv conf inactive | HTR5A inv count inactive
Cn1cccc1Cc1nnc(SCC(=O)NC2CCCC2)n1-c1ccc(F)cc1	none
CCN(CC)CCNCc1cc(Cl)c(OCC(=O)Nc2ccccc2)c(OC)c1	none
CCOc1ccc2c(c1)/C(=N/N1C(=O)c3ccccc3C1=O)C(=O)N2	MOR-DOR inv ag 42 | MOR-DOR inv conf inactive | HTR5A inv count inactive
CCN(CC(=O)NCc1ccc(Cl)cc1)C(=O)C1CCN(S(=O)(=O)c2ccc(OC)c(OC)c2)CC1	none
COc1ccc(N=C2C(=O)Nc3ccc(C)c(Br)c32)cc1	MOR-DOR inv ag 70 | MOR-DOR inv conf inactive | HTR5A inv count inactive
Cc1cc(CNC(=O)COc2ccccc2)c2ccccc2n1	none
CCN(C(=O)CO/N=C/c1ccc(OC)cc1OC)c1c(N)n(Cc2ccccc2)c(=O)[nH]c1=O	none
CCOC(=O)C1(CC2CC2)CCN(Cc2cn[nH]c2-c2cccc(F)c2)CC1	none
CCn1c(Cl)c(C=O)s/c1=N\S(=O)(=O)c1ccccc1	MOR-DOR inv ag 34 | MOR-DOR inv conf inactive | HTR5A inv count inactive
Cc1ccc(C(=O)COC(=O)CNS(=O)(=O)c2ccccc2)cc1[N+](=O)[O-]	MOR-DOR inv ag 59 | MOR-DOR inv conf inactive | HTR5A inv count inactive
Cc1cc(C)cc(OCC(=O)NNC(=S)NC(=O)C2CC2)c1	MOR-DOR inv ag 39 | MOR-DOR inv conf inactive | HTR5A inv count inactive
CC(=O)NC(=S)Nc1ccccc1C(=O)Nc1ccccc1	MOR-DOR inv ag 27 | MOR-DOR inv conf inactive | HTR5A inv count inactive
Cc1ccccc1OCCN1C(=O)C(=O)c2cccc(C)c21	MOR-DOR inv ag 58 | MOR-DOR inv conf inactive | HTR5A inv count inactive
